# Inconclusive results are not listed. A number with no mark means an inactive call. Active and inactive are the calls of the source. The call rests on the fitted dose curve; in most records, active means well fitted cell-killing curve with a large enough effect; inconclusive means small, poorly fitted or top-dose-only effect, or effect the other way; inactive means no such curve, though single readings can be large or run the other way.
# Test: Quantitative High-Throughput drug screen in 47 multiple myeloma cell lines against the NCATS MIPE library collection: MMM1_PLB cell viability assay (AID 1918976); further: nearly all actives have a fitted effect of over 35% in size
# Details: MMM1 myeloma cells viability, CellTiter-Glo, 48 h; series mostly up to 45.8 µM; viability (% of control): at the top concentration
# How it was run: (§1)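 qHTS format: cells plated (500/well), pin-dosed with MIPE 4.0 compounds, kept 48 h at 37 °C. Readout was CellTiter-Glo luminescence, median RLU.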
# Potency means the concentration at half of the fitted maximal effect.
SMILES,viability (% of control),Potency
CCN(CC)CCOc1ccc(C(=C(Cl)c2ccccc2)c2ccccc2)cc1,142%,
COc1ccc(Cc2nccc3cc(OC)c(OC)cc23)cc1OC,,23.5 µM (active)
O=C1C(Cl)=C(NCCN2CCOCC2)C(=O)c2ncccc21,,2.96 µM (active)

# Test: Quantitative High-Throughput drug screen in 47 multiple myeloma cell lines against the NCATS MIPE library collection: MOLP8_DSMZ cell viability assay (AID 1918977); further: nearly all actives have a fitted effect of over 45% in size;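 on viability (% of control): 100% = DMSO-only wells and 0% = media-only wells without cells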
# Details: MOLP8 myeloma viability, CellTiter-Glo ATP luminescence, 48 h; series mostly up to 45.8 µM; viability (% of control): at the top concentration
# How it was run: as §1
SMILES,viability (% of control),Potency
CN[C@@H](C)C(=O)N[C@H]1CN(C(=O)CC(C)C)CC[C@H]2CC[C@@H](C(=O)NC(c3ccccc3)c3ccccc3)N2C1=O,87.3%,
CC(C)(C(=O)NCC(F)(F)C(F)(F)F)C(=O)N[C@@H]1C(=O)Nc2ccccc2-c2ccccc21,123%,
COc1ccc(-c2coc3cc(O)cc(O)c3c2=O)cc1,93.2%,
CON=C(C(=O)N[C@@H]1C(=O)N2C(C(=O)OCOC(=O)C(C)(C)C)=C(C=Cc3scnc3C)CS[C@H]12)c1csc(N)n1,115%,
COc1cccc([C@@H](C)NCCCc2ccccc2Cl)c1,98.3%,
CC(=O)N(C)C1(c2ccccc2)CCN(CCC[C@]2(c3ccc(Cl)c(Cl)c3)CCCN(C(=O)c3ccccc3)C2)CC1,,23.5 µM (active)
O=C(O)C=Cc1ccc(O)c(O)c1,,20.9 µM (active)
CC(=NNC(=S)N1CCC1)c1ccccn1,6%,
O=C1NC(=O)C(=Cc2cccc(C(F)(F)F)c2)S1,103%,
CC(C)(C)OC(=O)N[C@H]1CCCCCC=C[C@@H]2C[C@@]2(C(=O)NS(=O)(=O)C2CC2)NC(=O)[C@@H]2C[C@@H](OC(=O)N3Cc4cccc(F)c4C3)CN2C1=O,130%,
CC[C@@]1(O)C[C@H](O[C@H]2C[C@H](N(C)C)[C@H](O[C@H]3C[C@H](O)[C@H](O[C@H]4CCC(=O)[C@H](C)O4)[C@H](C)O3)[C@H](C)O2)c2c(cc3c(c2O)C(=O)c2c(O)cccc2C3=O)[C@@H]1C(=O)OC,,0.296 µM (active)
O=C1C(Cl)=C(NCCN2CCOCC2)C(=O)c2ncccc21,,2.96 µM (active)

# Reference: PubChem BioAssay (NCATS)
